The source of these data is PubChem BioAssay (NCI).

Compounds without any hit were thinned out: in the full panel of roughly 83,000, 20% have a hit.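 Single-dose data. Exposure time 48 hours. Values below 10 considered active.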 Values without a mark were called inactive. The source made the active and inactive calls.

What all share (test): NCI-60 one-dose screen, 48 h (100 = growth as untreated, 0 = no growth, -100 = all killed)
What all share (conditions): 10 µM unless noted

Test [1] has as its system NCI-H23 lung.
Test [2] concerns NCI-H226 lung.
Test [3] has as its system NCI-H322M lung.
The subject of test [4] is HOP-62 NSCLC.
Test [5] concerns NCI-H460 lung.
Test [6] relates to HOP-92 NSCLC.
For test [7], the system named is NCI-H522 lung.
Test [8] has as its system A549/ATCC NSCLC.
For test [9], the system named is 786-0 renal.
The test system of test [10] is COLO 205 colon.

Consider `CCOC(=O)[C@@H](C)C[C@H](Cc1ccccc1)NC(=O)c1csc([C@@H](C[C@H](C(C)C)N(C)C(=O)[C@H](CC)NC(=O)[C@H]2CCCCN2C)OC(C)=O)n1`, for which the growth in test [1] is 28.4%; in test [2], 65.2%; in test [3] it was 43.1%; in test [4], 20.2%; in test [5], 6.53% (active); in test [6], 41.5%. Besides, the growth in test [7] is -22.8% (active); in test [8], 7.92% (active); in test [9], 8.33% (active); in test [10], -61.6% (active).
With `COC(=O)[C@@H](NC(=O)c1cn(CCC2CCCCC2)c2ccccc12)C(C)(C)C`, the growth in test [1] is 76.4%; in [2] it was 58.6%; in test [3], 83.7%; in test [4], 61.8%; in test [5], 79.3%; in test [6], 63.4%. The growth was 63.7% in test [7], 64.8% in [8], 73.5% in [9] and 96.4% in test [10].
For `COC(=O)[C@@H](C)C[C@H](Cc1ccccc1)NC(=O)c1csc([C@@H](C[C@H](C(C)C)N(C)C(=O)[C@@H](NC(=O)CN(C)C)C2CC2)OC(C)=O)n1`, the growth in test [1] is 25%; in test [2] it was 19.1%; in test [3] it was 47.7%; in test [4], 19.1%; in test [5] it was 10.3%; in test [6] it was 26.4%. Moreover, the growth in test [7] is -44.7% (active); in test [8], 13.5%; in [9] it was 21%; in test [10], -72.8% (active).
Regarding `OCCCCCNC1CCCCC1`, the growth is 97.3% in test [1]; 98.9% in test [2]; 99% in [3]; 111% in test [4]; 109% in test [5]; 96.1% in test [6]. Also, the growth in test [7] was 67.8%; in [8] it was 107%; in [9], 99.5%; in [10] it was 112%.
In the case of `CC(=O)O[C@H]1CC[C@H]2[C@@H]3CC=C4c5nc(-c6ccccc6)sc5CC[C@]4(C)[C@H]3CC[C@]12C`, the growth was 71.7% in test [1]; 95.5% in test [2]; 91.4% in [3]; 72.1% in test [4]; 39.4% in test [5]; 102% in test [6]. The growth in test [7] was 43.8%; in test [8] it was 57.9%; in test [9] it was 66.3%; in test [10], 7.45% (active).
With `CN(C)CC(C(=O)Cc1ccccc1)c1ccccc1` (stereo not given), the growth in [1] was 83.6%; in test [2] it was 125%; in test [3] it was 102%; in test [4], 106%; in test [5] it was 102%; in test [6], 86.3%. Further, the growth in [7] is -81.3% (active); in test [8], 97.5%; in [9], 9.78% (active); in test [10] it was 5.72% (active).
As to `COc1ccc2c(c1)c(-c1nc(-c3c[nH]c4ncccc34)cs1)cn2CCN1CCOCC1`, the growth in test [1] is 57.3%; in test [2] it was 49.7%; in [3], 57.3%; in test [4], 27.4%; in [5] it was 40.8%; in test [6] it was 28.8%. Moreover, the growth was 44.5% in [7], 51.2% in test [8], 55.5% in test [9] and 61.6% in test [10].
Regarding `O=c1[nH]c2ccc([N+](=O)[O-])cc2c(=O)o1`, the growth in [1] is 101%; in [2], 108%; in test [3] it was 97.6%; in test [4] it was 103%; in test [5], 103%; in test [6], 79.5%. Besides, the growth in [7] is 100%; in test [8] it was 107%; in test [9], 112%; in test [10], 109%.
As for `CC1=C(CCCOC(=O)[C@H](N)CC(C)C)C2=C(C)C3(CC3)[C@@](C)(O)C(=O)C2=C1`, the growth was -27.6% (active) in test [1]; 0.712% (active) in test [2]; 18.5% in test [3]; -13% (active) in [4]; 2.82% (active) in test [5]; -13.6% (active) in test [6]. The growth is 31.3% in test [7], 0.0474% (active) in test [8], 1.3% (active) in test [9] and -46.1% (active) in test [10].
Regarding `CCCCCSC1C2C(=O)C(Br)=CC13CCNc1c(O)c4c5c(c13)=[N+]2CCC=5C=N4` (stereo not given), the growth is -17.1% (active) in [1]; -5.15% (active) in [2]; 2.94% (active) in test [3]; -73.2% (active) in test [4]; -33.7% (active) in test [5]; -56.1% (active) in [6]. The growth was -64.4% (active) in test [7], -52.1% (active) in [8], -50.3% (active) in [9] and -76.5% (active) in test [10].
